# Laboratory results reported in paper PMC7862700, “An all-to-all approach to the identification of sequence-specific readers for epigenetic DNA modifications on cytosine”.
# Legend:
# Experiment in all cases: DAPPL (digital affinity profiling via proximity ligation, sequencing); 10 mM Tris-HCl pH 7.5, 50 mM NaCl, 1 mM DTT, 4% glycerol, room temperature, 30 min; GST-TFs on glutathione beads, 16-mer random dsDNA library, 0.1% formaldehyde crosslink after washing; high values mean tight binding
# FLI1 = target: T1, FLI1 (Homo sapiens, UniProt Q01543 1-452); details: protein: recombinant; tags: N-terminal GST; dsDNA, one strand shown
# T1 sequence: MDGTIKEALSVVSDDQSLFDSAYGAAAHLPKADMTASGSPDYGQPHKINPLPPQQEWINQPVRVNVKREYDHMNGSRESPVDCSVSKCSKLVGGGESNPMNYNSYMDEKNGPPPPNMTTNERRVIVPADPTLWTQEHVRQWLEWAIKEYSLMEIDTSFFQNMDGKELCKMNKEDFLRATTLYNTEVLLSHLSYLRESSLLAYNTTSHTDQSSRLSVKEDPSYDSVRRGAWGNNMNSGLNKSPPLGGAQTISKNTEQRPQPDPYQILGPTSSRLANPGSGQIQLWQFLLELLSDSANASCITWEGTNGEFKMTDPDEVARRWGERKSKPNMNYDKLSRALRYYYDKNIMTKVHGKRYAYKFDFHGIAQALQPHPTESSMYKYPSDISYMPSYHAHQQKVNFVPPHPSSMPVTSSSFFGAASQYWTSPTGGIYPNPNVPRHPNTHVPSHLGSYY
# Outline: (§1)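 GST fusions of human transcription factors were expressed in yeast and captured with glutathione beads. Once given DNA barcodes and pooled alongside a tag-only sample, they were incubated for 30 min at room temperature with 200 nmole of a random double-stranded 16-mer DNA library in Tris/NaCl/DTT/glycerol buffer, then washed, crosslinked (0.1% formaldehyde), proximity-ligated, PCR-amplified and sequenced on an Illumina NextSeq500. The binding signal of each hexamer is its read frequency for a factor divided by its frequency for the tag-only sample.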
# ELK1 = target: T2, ELK1 (Homo sapiens, UniProt P19419 1-428); details: protein: recombinant; tags: N-terminal GST; dsDNA, one strand shown
# T2 sequence: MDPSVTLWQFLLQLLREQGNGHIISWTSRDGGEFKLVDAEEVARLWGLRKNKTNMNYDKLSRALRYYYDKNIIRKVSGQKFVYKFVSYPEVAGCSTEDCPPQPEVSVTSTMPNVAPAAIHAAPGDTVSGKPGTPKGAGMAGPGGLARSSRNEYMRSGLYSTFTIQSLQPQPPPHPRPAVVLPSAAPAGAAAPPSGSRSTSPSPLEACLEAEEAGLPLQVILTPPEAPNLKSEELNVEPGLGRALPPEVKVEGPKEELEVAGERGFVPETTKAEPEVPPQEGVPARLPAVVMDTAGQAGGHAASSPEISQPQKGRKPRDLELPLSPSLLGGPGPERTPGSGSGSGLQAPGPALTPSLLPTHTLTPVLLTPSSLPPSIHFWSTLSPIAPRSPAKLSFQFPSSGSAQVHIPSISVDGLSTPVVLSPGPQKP
# Outline: as §1
# GABPA = target: T3, GABPA (Homo sapiens, UniProt Q06546 1-454); details: protein: recombinant; tags: N-terminal GST; dsDNA, one strand shown
# T3 sequence: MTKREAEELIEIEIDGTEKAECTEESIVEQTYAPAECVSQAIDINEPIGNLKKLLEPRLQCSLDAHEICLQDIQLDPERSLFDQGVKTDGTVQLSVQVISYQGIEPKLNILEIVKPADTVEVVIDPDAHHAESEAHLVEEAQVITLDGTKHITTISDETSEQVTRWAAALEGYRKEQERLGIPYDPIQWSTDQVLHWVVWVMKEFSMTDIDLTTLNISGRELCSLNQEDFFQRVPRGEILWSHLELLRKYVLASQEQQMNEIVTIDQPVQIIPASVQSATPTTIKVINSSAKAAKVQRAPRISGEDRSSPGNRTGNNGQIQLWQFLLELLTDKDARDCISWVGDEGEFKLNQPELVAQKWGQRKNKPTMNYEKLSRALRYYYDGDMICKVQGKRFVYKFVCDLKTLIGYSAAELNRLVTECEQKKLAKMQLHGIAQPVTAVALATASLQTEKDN
# Outline: as §1
# ERG = target: T4, ERG (Homo sapiens, UniProt P11308 1-479); details: protein: recombinant; tags: N-terminal GST; dsDNA, one strand shown
# T4 sequence: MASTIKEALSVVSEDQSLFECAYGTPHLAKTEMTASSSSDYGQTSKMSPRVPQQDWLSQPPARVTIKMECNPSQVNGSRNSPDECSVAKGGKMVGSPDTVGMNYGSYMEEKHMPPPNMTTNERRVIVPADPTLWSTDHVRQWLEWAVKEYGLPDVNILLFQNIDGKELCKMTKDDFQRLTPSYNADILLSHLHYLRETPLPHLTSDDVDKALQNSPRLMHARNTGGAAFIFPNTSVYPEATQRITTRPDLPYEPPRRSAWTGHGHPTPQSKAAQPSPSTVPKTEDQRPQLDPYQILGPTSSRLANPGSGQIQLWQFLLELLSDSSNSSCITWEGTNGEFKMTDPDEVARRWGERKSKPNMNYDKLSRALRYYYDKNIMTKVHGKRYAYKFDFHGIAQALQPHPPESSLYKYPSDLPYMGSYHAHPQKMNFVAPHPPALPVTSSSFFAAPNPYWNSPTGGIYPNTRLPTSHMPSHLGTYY
# Outline: as §1
# ELF1 = ELF1 (Homo sapiens, UniProt P32519 1-619); details: protein: recombinant; tags: N-terminal GST; dsDNA, one strand shown
# Chain of ELF1 (P32519 whole entry): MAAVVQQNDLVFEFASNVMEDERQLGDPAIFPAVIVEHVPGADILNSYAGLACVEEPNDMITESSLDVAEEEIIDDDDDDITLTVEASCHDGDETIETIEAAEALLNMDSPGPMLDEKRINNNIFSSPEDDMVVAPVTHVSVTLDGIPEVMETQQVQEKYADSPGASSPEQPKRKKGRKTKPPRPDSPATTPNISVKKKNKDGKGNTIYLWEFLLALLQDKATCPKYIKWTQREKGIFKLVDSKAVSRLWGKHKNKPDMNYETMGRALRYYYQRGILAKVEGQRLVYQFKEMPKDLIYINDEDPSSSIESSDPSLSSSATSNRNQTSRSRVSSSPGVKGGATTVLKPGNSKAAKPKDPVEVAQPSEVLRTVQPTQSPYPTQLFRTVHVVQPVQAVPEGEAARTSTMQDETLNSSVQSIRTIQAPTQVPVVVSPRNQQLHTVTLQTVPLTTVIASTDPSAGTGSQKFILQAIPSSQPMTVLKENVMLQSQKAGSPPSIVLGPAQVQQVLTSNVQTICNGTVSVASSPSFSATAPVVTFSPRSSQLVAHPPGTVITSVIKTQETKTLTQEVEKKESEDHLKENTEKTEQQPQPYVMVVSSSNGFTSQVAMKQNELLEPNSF
# Outline: as §1
# EHF = target: T5, EHF (Homo sapiens, UniProt Q9NZC4 1-300); details: protein: recombinant; tags: N-terminal GST; dsDNA, one strand shown
# T5 sequence: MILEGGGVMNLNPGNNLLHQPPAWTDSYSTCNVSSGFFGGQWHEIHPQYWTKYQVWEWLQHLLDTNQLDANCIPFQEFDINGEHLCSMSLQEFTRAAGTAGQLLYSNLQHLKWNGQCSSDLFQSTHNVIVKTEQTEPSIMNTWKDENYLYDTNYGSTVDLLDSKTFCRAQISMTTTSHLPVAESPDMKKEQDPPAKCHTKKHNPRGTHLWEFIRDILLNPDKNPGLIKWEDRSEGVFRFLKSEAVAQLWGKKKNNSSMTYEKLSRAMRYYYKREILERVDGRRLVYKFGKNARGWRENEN
# Outline: as §1
# SPI1 = SPI1 (Homo sapiens, UniProt P17947 1-270); details: protein: recombinant; tags: N-terminal GST; dsDNA, one strand shown
# Outline: as §1
# SPIB = SPIB (Homo sapiens, UniProt Q01892 1-262); details: protein: recombinant; tags: N-terminal GST; dsDNA, one strand shown
# Chain of SPIB (Q01892 whole entry): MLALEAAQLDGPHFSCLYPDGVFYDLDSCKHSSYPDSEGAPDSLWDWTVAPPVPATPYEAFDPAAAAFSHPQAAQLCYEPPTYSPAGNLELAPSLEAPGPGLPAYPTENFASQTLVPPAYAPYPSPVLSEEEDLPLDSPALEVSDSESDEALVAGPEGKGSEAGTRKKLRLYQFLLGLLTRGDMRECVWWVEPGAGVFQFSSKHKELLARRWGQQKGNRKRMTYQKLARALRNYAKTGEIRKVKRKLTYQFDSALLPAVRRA
# Outline: as §1
# ELK3 = target: T6, ELK3 (Homo sapiens, UniProt P41970 1-407); details: protein: recombinant; tags: N-terminal GST; dsDNA, one strand shown
# T6 sequence: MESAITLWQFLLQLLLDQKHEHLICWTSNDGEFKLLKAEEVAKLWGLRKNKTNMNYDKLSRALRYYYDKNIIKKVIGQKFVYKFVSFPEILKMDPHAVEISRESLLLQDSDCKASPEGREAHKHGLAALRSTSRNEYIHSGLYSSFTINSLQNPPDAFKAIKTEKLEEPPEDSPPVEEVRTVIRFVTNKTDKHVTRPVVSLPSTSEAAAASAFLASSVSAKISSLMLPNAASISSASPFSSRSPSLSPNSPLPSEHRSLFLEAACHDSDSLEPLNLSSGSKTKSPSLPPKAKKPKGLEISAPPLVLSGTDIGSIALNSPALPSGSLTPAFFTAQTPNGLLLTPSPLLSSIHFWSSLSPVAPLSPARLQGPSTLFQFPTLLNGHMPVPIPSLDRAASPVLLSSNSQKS
# Outline: as §1
# FEV = target: T7, FEV (Homo sapiens, UniProt Q99581 1-238); details: protein: recombinant; tags: N-terminal GST; dsDNA, one strand shown
# T7 sequence: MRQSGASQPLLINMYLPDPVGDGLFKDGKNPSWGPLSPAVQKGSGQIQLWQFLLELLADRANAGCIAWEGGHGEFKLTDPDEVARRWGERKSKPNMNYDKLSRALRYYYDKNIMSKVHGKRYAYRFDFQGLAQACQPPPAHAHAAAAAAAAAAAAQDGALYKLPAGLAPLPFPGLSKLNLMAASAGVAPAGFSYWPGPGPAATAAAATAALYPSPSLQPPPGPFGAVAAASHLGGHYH
# Outline: as §1
# ETV5 = ETV5 (Homo sapiens, UniProt P41161 1-510); details: protein: recombinant; tags: N-terminal GST; dsDNA, one strand shown
# Chain of ETV5 (P41161 whole entry): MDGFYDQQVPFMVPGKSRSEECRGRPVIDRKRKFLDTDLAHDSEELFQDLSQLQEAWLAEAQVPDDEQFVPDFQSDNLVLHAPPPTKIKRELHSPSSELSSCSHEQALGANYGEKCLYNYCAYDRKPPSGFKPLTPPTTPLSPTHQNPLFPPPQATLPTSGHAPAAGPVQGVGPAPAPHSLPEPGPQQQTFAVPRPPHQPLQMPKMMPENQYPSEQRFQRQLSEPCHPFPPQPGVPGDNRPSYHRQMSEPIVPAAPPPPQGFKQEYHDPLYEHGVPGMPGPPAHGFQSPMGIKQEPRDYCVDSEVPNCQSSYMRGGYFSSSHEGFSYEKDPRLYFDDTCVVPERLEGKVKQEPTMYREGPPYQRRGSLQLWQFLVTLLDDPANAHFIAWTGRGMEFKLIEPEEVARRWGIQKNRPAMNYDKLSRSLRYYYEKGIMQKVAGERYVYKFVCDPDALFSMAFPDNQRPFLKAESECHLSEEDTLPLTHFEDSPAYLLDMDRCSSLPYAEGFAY
# Outline: as §1
# HSF1 = HSF1 (Homo sapiens, UniProt Q00613 1-529); details: protein: recombinant; tags: N-terminal GST; chain copies: 3; dsDNA, one strand shown
# Chain of HSF1 (Q00613 whole entry): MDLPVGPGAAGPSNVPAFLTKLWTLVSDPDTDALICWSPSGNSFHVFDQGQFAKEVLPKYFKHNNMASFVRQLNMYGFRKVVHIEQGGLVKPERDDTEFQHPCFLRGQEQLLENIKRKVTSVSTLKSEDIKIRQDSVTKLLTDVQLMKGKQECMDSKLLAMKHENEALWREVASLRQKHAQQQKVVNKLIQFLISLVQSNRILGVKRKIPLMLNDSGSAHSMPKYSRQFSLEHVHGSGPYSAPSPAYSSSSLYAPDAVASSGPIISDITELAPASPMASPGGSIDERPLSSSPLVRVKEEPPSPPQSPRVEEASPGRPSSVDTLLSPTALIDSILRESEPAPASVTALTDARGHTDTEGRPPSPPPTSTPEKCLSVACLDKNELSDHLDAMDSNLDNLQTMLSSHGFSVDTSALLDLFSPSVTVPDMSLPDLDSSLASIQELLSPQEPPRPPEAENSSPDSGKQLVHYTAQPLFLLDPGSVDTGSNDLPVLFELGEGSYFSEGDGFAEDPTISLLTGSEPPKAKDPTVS
# Outline: as §1
# SPIC = target: T8, SPIC (Homo sapiens, UniProt Q8N5J4 1-248); details: protein: recombinant; tags: N-terminal GST; dsDNA, one strand shown
# T8 sequence: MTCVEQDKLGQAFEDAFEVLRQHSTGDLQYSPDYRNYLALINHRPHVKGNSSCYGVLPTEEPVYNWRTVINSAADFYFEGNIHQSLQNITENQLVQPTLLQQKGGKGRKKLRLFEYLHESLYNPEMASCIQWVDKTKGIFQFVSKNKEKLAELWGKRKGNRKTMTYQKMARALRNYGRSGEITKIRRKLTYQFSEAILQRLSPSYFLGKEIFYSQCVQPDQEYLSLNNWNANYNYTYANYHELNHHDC
# Outline: as §1
# ELF4 = ELF4 (Homo sapiens, UniProt Q99607 1-663); details: protein: recombinant; tags: N-terminal GST; dsDNA, one strand shown
# Chain of ELF4 (Q99607 whole entry): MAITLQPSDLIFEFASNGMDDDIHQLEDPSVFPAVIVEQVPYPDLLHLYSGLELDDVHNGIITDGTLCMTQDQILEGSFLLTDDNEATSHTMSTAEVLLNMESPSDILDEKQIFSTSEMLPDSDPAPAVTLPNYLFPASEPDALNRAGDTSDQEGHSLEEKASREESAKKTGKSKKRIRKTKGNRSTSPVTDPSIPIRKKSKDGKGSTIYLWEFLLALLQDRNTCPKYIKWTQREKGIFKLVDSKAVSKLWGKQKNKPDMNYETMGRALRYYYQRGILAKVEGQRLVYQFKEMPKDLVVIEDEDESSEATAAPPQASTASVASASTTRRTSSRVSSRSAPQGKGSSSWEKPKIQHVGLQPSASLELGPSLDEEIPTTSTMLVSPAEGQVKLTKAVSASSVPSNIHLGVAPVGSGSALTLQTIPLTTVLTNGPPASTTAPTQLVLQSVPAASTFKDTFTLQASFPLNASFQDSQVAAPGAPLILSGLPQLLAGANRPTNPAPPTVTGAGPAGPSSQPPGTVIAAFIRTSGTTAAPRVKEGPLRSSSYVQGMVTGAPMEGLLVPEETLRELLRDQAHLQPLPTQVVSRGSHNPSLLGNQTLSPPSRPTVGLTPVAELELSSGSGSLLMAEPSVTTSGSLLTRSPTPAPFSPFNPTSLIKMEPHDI
# Outline: as §1
# ELK4 = target: T9, ELK4 (Homo sapiens, UniProt P28324-2 1-405); details: protein: recombinant; tags: N-terminal GST; dsDNA, one strand shown
# T9 sequence: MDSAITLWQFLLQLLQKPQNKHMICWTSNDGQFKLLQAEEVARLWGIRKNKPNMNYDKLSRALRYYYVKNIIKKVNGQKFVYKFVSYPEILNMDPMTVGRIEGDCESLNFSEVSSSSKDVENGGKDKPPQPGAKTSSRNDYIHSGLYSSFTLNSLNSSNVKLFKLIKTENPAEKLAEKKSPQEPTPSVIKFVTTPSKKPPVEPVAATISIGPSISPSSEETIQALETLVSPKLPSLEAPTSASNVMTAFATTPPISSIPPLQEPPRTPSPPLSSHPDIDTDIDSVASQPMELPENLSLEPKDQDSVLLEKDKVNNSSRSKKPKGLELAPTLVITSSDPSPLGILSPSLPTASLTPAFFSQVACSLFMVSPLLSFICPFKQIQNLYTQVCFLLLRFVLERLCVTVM
# Outline: as §1
# ETV2 = target: T10, ETV2 (Homo sapiens, UniProt O00321 1-342); details: protein: recombinant; tags: N-terminal GST; dsDNA, one strand shown
# T10 sequence: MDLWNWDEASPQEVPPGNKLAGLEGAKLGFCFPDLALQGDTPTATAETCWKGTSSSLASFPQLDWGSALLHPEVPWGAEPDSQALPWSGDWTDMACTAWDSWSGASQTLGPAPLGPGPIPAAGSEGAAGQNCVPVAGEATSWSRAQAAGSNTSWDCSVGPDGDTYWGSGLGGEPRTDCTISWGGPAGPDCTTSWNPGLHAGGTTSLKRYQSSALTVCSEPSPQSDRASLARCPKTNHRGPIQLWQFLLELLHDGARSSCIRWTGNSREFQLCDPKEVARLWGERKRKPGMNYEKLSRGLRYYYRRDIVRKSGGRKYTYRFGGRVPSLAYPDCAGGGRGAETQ
# Outline: as §1
# ELF3 = target: T11, ELF3 (Homo sapiens, UniProt P78545 1-371); details: protein: recombinant; tags: N-terminal GST; dsDNA, one strand shown
# T11 sequence: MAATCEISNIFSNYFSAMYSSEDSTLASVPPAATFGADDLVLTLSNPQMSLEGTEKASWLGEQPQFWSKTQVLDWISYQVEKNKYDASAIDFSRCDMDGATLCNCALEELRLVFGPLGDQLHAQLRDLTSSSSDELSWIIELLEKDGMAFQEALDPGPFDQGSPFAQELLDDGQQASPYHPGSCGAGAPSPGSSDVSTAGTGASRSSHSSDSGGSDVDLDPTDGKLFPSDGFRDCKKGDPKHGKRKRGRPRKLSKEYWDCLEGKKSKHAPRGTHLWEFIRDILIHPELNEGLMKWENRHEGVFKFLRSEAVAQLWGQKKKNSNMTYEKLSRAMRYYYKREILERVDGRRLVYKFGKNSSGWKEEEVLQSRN
# Outline: as §1
# CRX = CRX (Homo sapiens, UniProt O43186 1-299); details: protein: recombinant; tags: N-terminal GST; dsDNA, one strand shown
# Chain of CRX (O43186 whole entry): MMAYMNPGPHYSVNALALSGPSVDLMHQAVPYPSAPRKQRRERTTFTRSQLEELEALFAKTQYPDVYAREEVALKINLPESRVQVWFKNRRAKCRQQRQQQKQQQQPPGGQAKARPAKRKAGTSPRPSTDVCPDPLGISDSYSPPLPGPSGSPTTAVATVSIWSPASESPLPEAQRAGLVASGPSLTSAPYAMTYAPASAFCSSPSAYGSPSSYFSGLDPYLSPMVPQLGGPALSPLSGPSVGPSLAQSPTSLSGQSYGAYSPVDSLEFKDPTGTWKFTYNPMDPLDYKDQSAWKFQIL
# Outline: as §1
# ETV1 = ETV1 (Homo sapiens, UniProt P50549 1-477); details: protein: recombinant; tags: N-terminal GST; dsDNA, one strand shown
# Chain of ETV1 (P50549 whole entry): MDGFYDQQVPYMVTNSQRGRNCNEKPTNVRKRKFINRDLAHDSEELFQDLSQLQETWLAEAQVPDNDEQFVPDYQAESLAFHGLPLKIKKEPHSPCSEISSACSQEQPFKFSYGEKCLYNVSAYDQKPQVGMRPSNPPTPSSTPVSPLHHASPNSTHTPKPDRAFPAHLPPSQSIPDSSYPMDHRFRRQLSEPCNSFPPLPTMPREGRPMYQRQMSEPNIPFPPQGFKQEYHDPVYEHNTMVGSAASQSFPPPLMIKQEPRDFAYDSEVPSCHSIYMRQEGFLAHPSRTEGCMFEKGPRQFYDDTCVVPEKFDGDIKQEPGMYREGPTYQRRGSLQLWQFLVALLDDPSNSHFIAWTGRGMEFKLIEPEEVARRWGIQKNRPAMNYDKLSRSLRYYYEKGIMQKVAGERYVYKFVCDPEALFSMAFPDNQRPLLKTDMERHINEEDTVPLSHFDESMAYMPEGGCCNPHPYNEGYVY
# Outline: as §1
sequence,measurement,setting,value
CCCTAA,binding signal,FLI1,"1.16 fold enrichment (6-mer frequency, TF over GST control)"
same,binding signal,ELK1,"1.19 fold enrichment (6-mer frequency, TF over GST control)"
same,binding signal,GABPA,"1.15 fold enrichment (6-mer frequency, TF over GST control)"
same,binding signal,ERG,"1.17 fold enrichment (6-mer frequency, TF over GST control)"
same,binding signal,ELF1,"1.25 fold enrichment (6-mer frequency, TF over GST control)"
same,binding signal,EHF,"1.24 fold enrichment (6-mer frequency, TF over GST control)"
same,binding signal,SPI1,"1.2 fold enrichment (6-mer frequency, TF over GST control)"
same,binding signal,SPIB,"1.29 fold enrichment (6-mer frequency, TF over GST control)"
same,binding signal,ELK3,"1.28 fold enrichment (6-mer frequency, TF over GST control)"
same,binding signal,FEV,"1.18 fold enrichment (6-mer frequency, TF over GST control)"
same,binding signal,ETV5,"1.28 fold enrichment (6-mer frequency, TF over GST control)"
same,binding signal,HSF1,"1.29 fold enrichment (6-mer frequency, TF over GST control)"
same,binding signal,SPIC,"1.24 fold enrichment (6-mer frequency, TF over GST control)"
same,binding signal,ELF4,"1.28 fold enrichment (6-mer frequency, TF over GST control)"
same,binding signal,ELK4,"1.28 fold enrichment (6-mer frequency, TF over GST control)"
same,binding signal,ETV2,"1.23 fold enrichment (6-mer frequency, TF over GST control)"
same,binding signal,ELF3,"1.25 fold enrichment (6-mer frequency, TF over GST control)"
same,binding signal,CRX,"1.71 fold enrichment (6-mer frequency, TF over GST control)"
same,binding signal,ETV1,"1.23 fold enrichment (6-mer frequency, TF over GST control)"
